{
  "source": "PubChem BioAssay AID1321",
  "about": "(The Scripps Research Institute Molecular Screening Center, 2008)",
  "note": "In all, about 220,000 compounds went through this assay and about 2,600 (1.2%) were called active. Many of the other results were omitted from the sample, so actives are more common in it than they were. Unmarked numbers belong to inactive results.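 Rule for the calls: active = activation above the mean of all tested compounds plus 3 SD, set per screening run (cut at about 8.8% in these data); inactive = the rest.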",
  "data": [
    {"target": "Wee1-like protein kinase (Homo sapiens) (UniProt P30291)", "experiment": "compounds stabilizing Wee1-luciferase fusion – cell-based, HeLa, Wee1K328M-luciferase, luminescence, primary screen (AID 1321);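 note: cells exposed to compound for 20 h before luminescence read; 0% = DMSO alone and 100% = MG132 at 30 µM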", "details": "HeLa Luc-Wee1K328M stability, at 5 µM, hits give high values, 100% = proteasome inhibitor MG132 effect", "values": [
      {"compound": "c1ccc(-n2ncc3c(N4CCCC4)ncnc32)cc1", "reporter increase": "5.02%"},
      {"compound": "Cc1cc(=O)[nH]c(SCC(=O)N2c3ccccc3CC2C)n1", "note": "(stereo unspecified)", "reporter increase": "-2.08%"},
      {"compound": "CN1CCc2nc(SC(C(=O)O)c3ccccc3)c(C#N)c(-c3cccs3)c2C1", "note": "(stereo unspecified)", "reporter increase": "-1.79%"},
      {"compound": "NS(=O)(=O)c1ccc(NC(=O)COC(=O)c2cc3ccccc3oc2=O)cc1", "reporter increase": "-2.85%"},
      {"compound": "O=C(Cc1nc2ccccc2[nH]c1=O)c1ccc(Cl)cc1", "reporter increase": "3.48%"},
      {"compound": "NC(=O)Cc1ccc2sc(-c3ccccc3)nc2c1", "reporter increase": "14.1% (active)"},
      {"compound": "CCC(C(=O)OCC(=O)Nc1ccccc1-c1ccccc1)c1ccccc1", "note": "(stereo unspecified)", "reporter increase": "3.65%"},
      {"compound": "C/C=C/c1ccc(OCC(O)CN2CCCCCCC2)c(OC)c1", "note": "(stereo unspecified)", "reporter increase": "-0.18%"},
      {"compound": "CCOc1ccc2nc(Nc3nc4ccc(NC(C)=O)cc4s3)sc2c1", "reporter increase": "1.97%"},
      {"compound": "COc1c(C=O)c(CCN(C)C(=O)c2ccc(F)cc2)cc2c1OCO2", "reporter increase": "0.06%"},
      {"compound": "Cc1cccc(C(=O)NC(=S)N2CCN(c3ccc([N+](=O)[O-])cc3)CC2)c1", "reporter increase": "-1.67%"},
      {"compound": "Cc1ccc(Nc2nnc(SCc3ccccc3)s2)cc1", "reporter increase": "0.21%"},
      {"compound": "O=C(/C=C/Sc1ncn[nH]1)c1ccc(Cl)cc1", "reporter increase": "9.14% (active)"},
      {"compound": "COc1cc(OC)c(OC)cc1/C=N/Nc1ncnc2c1[nH]c1ccc(C)cc12", "reporter increase": "0.2%"},
      {"compound": "CC(C)c1ccc(NC(=S)NC2CC3C=CC2C3)cc1", "note": "(stereo unspecified)", "reporter increase": "18.5% (active)"},
      {"compound": "CN1CCN(c2cc3c(cc2F)c(=O)c(C(=O)O)cn3CCF)CC1", "reporter increase": "-0.92%"},
      {"compound": "Cc1ccc(NC(=O)CC(=O)Nc2ccc(C)cc2)cc1", "reporter increase": "1.54%"},
      {"compound": "CCOc1cc(NC(=O)c2ccccn2)c(OCC)cc1NC(=O)c1ccc(OC)cc1", "reporter increase": "-0.73%"},
      {"compound": "CC(C)S(=O)(=O)c1csc(NC(=O)Nc2ccc(Cl)cc2)c1Cl", "reporter increase": "14.2% (active)"},
      {"compound": "O=C(Nc1cc(C(F)(F)F)ccc1Cl)C(=O)N1CCCCC1", "reporter increase": "0.04%"},
      {"compound": "Cc1nc(-c2ccccc2)sc1-c1nnc(C2CC2)o1", "reporter increase": "-1.78%"},
      {"compound": "Cc1ccc(-c2nc3ccccc3[nH]c2=O)cc1", "reporter increase": "9.13% (active)"},
      {"compound": "Cc1cccc(OCC(=O)NC(=S)Nc2ccccc2N2CCOCC2)c1", "reporter increase": "0.28%"},
      {"compound": "C=CCOc1ccc(Cl)cc1CNCCCN1CCOCC1", "reporter increase": "-1.69%"},
      {"compound": "CC(CC(=O)Nc1cc(C(F)(F)F)ccc1Cl)c1ccccc1", "note": "(stereo unspecified)", "reporter increase": "-1.69%"},
      {"compound": "CC(C)c1ccc(Nc2ncccc2C#N)cc1", "reporter increase": "19.9% (active)"}
    ]}
  ]
}
